The panel holds about 83,000 compounds, 20% with a hit somewhere; the sample as a whole holds those more often.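 Step 1: grow cells in 96-well plates. Step 2: add test compound at a single concentration. Step 3: incubate 48 h. Step 4: record percent growth.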 A number with no mark means an inactive call. Calls of active or inactive are those of the source. How the source made its calls: active means growth percent below 10; inactive means the rest.
Assays:
Assay in all cases: NCI-60 one-dose screen, 48 h (100 = growth as untreated, 0 = no growth, -100 = all killed)
Settings in all cases: 10 µM unless noted
HCT-15 colon = test system: HCT-15 colon
HT29 colon = test system: HT29 colon
SNB-75 CNS = test system: SNB-75 CNS
SNB-19 CNS = test system: SNB-19 CNS
U251 CNS = test system: U251 CNS
PC-3 prostate = test system: PC-3 prostate
SK-MEL-5 melanoma = test system: SK-MEL-5 melanoma
UACC-62 melanoma = test system: UACC-62 melanoma
LOX IMVI melanoma = test system: LOX IMVI melanoma
SK-MEL-28 melanoma = test system: SK-MEL-28 melanoma
SK-MEL-2 melanoma = test system: SK-MEL-2 melanoma
EKVX NSCLC = test system: EKVX NSCLC
UO-31 renal = test system: UO-31 renal
TK-10 renal = test system: TK-10 renal
CAKI-1 renal = test system: CAKI-1 renal
A498 renal = test system: A498 renal
CCRF-CEM leukemia = test system: CCRF-CEM leukemia
MOLT-4 leukemia = test system: MOLT-4 leukemia
SN12C renal = test system: SN12C renal
ACHN renal = test system: ACHN renal

| Compound | growth (HCT-15 colon) | growth (HT29 colon) | growth (SNB-75 CNS) | growth (SNB-19 CNS) | growth (U251 CNS) | growth (PC-3 prostate) | growth (SK-MEL-5 melanoma) | growth (UACC-62 melanoma) | growth (LOX IMVI melanoma) | growth (SK-MEL-28 melanoma) | growth (SK-MEL-2 melanoma) | growth (EKVX NSCLC) | growth (UO-31 renal) | growth (TK-10 renal) | growth (CAKI-1 renal) | growth (A498 renal) | growth (CCRF-CEM leukemia) | growth (MOLT-4 leukemia) | growth (SN12C renal) | growth (ACHN renal) |
| --- | --- | --- | --- | --- | --- | --- | --- | --- | --- | --- | --- | --- | --- | --- | --- | --- | --- | --- | --- | --- |
| O=C(Nc1cc(Cl)ccc1O)c1ccccc1Nc1ccnc(C(F)(F)F)c1 | 14.1% | 38.2% | 55.6% | 16.2% | 10.8% | 7.3% (active) | -43.8% (active) | 23.1% | 18.8% | 75% | 31.8% | 75.8% | 1.11% (active) | 74.5% | 72.1% | 53.7% | -2.43% (active) | -25% (active) | – | – |
| Cc1cccc(N2C(=O)/C(=C/C(Cl)=C/c3ccc([N+](=O)[O-])cc3)SC2=S)c1C | -20.3% (active) | -7.89% (active) | -19.1% (active) | 26.3% | 4.72% (active) | 8.37% (active) | -33.4% (active) | 0.485% (active) | -70.4% (active) | 24.2% | 64% | – | -72.6% (active) | -9.69% (active) | 35.7% | 61.1% | – | 5.73% (active) | -13.4% (active) | -84.1% (active) |
| Nc1cc(Br)cc2c1[nH]c(=O)c1ccccc12 | 110% | 114% | 81.7% | 102% | 90.7% | 89.6% | 96.5% | 100% | 95.5% | 101% | 112% | – | 81.4% | 104% | 82.5% | 92.5% | 93.2% | 80.5% | 88.6% | 102% |
| O=C(Nc1cc(Cl)cc(Cl)c1)Oc1c(Cl)c(Cl)c(Cl)c(Cl)c1Cl | 77.8% | 73.2% | 71.3% | 66.1% | 62.9% | 42.2% | 41.5% | 65.7% | 72.5% | 84.8% | 64% | 64.2% | 58.4% | 113% | 68.1% | 19.6% | 47.7% | 63.5% | – | 65.8% |
| CCN(CC)c1ccc(-c2cc(-c3cc(OC)c(OC)c(OC)c3)nc(N3CCC(O)CC3)c2C#N)cc1 | -36.7% (active) | -32.7% (active) | -41.5% (active) | 15.4% | -32.5% (active) | 13.1% | -99.4% (active) | -49.9% (active) | -27.8% (active) | -46.6% (active) | -66.6% (active) | 18.6% | -43.9% (active) | 3.06% (active) | -31.7% (active) | 29% | – | 2.73% (active) | – | 7.6% (active) |
| O=c1cc(C(F)(F)F)c2cc(-c3cc4ccccc4c(=O)o3)c(O)cc2o1 | 90.3% | 106% | 76.1% | 67.7% | 65.7% | 68.5% | 24.9% | 21.9% | 72.8% | 69.6% | 46.1% | 89.5% | 58.5% | 103% | 76.5% | 72% | 53.9% | 58.5% | – | 74.1% |
| Cc1ccc(NC(=O)c2cc3ccccc3cc2O)c(C)c1 | 77.4% | 104% | 96.8% | 105% | 97.5% | 35.9% | 49.4% | 66.1% | 88% | 81.9% | 91.8% | 79.6% | 69.2% | 93.8% | 66.5% | 68.4% | – | 104% | – | – |
| C/C(Cc1ccc(Cl)cc1)=C(\c1ccc(OCCN2CCCCCC2)cc1)c1ccc(OC(=O)c2ccccc2)cc1 | 14.1% | 6.24% (active) | 77.3% | 50.3% | 37.8% | 19.4% | 35.3% | -3.38% (active) | -21.8% (active) | -1.89% (active) | 77.4% | – | 24% | 67% | 52.6% | 76.1% | -4.75% (active) | 9.42% (active) | 11.2% | 68.9% |
| CC1(C)CC[C@]23CC[C@]4(C)[C@H](CC[C@@H]5[C@@]6(C)CCNCC(C)(C)[C@@H]6CC[C@]54C)[C@H]2[C@H]1OC3 | 54.2% | 18.6% | 96.8% | 103% | 70% | 65.8% | 96.2% | 94.4% | 83.8% | 99.9% | 99.1% | – | 99.5% | 108% | 93.9% | 117% | 70.8% | 58.7% | 89.6% | 106% |
| Cc1nn(C)c2ncnc(N/N=C/c3cccc(O)c3O)c12 | 28.9% | 62.5% | 38.6% | 19.7% | 15.7% | 35.9% | -41.4% (active) | -8.29% (active) | 4.98% (active) | 11.4% | 31.5% | 6.94% (active) | -13.4% (active) | 28.7% | 6.5% (active) | 26.6% | -16.7% (active) | 3.79% (active) | – | 4.41% (active) |
| Cc1ccc(O)c(NC(=O)c2cccc(Nc3ccnc(C(F)(F)F)c3)c2)c1 | 80% | 101% | 85% | 90.5% | 83.6% | 68% | 20.7% | 30.8% | 66.9% | 100% | 82.7% | – | 29.3% | 92.2% | 41.6% | 96.1% | -1.16% (active) | -4.89% (active) | 39.9% | 57.8% |
| Fc1ccc(/C=C/[C@@H]2C[C@@H](F)CCO2)cc1 | 93.7% | 99.9% | 99.3% | 93.8% | 111% | 43.6% | 98% | 90.9% | 96.9% | 92.9% | 110% | 97.3% | 87% | 94.2% | 86.8% | 109% | 86.8% | 70.1% | – | 101% |
| COC1C(O)CC(OC2CC(OC3CC(O[C@@H]4C(=O)c5c(cc6cc(OC7CC(OC8CC(O)C(O)C(C)O8)C(O)C(C)O7)c(C)c(O)c6c5O)CC4[C@H](OC)C(=O)C(C)=O)OC(C)C3O)OC(C)C2O)OC1C (stereo partly specified) | -2.22% (active) | -19.8% (active) | -80.9% (active) | 11.2% | 1.19% (active) | -1.97% (active) | -40.4% (active) | -30.3% (active) | -2.05% (active) | -20.6% (active) | -41.9% (active) | – | -27.7% (active) | -8.69% (active) | 16.9% | -44.1% (active) | 4.37% (active) | -6.83% (active) | 7.44% (active) | 5.29% (active) |
| c1cc(OCCCCCOc2cccc(-c3nc4ccccc4[nH]3)c2)cc(-c2nc3ccccc3[nH]2)c1 | 12.3% | 5.53% (active) | 31.4% | 22.3% | 6.76% (active) | -13.1% (active) | -81.5% (active) | 8.55% (active) | -27.8% (active) | 18.7% | 9.28% (active) | 2.5% (active) | 3.69% (active) | 25.7% | 36.4% | 9.68% (active) | -18.9% (active) | -13.5% (active) | – | – |
| COc1ccc(/C=C2\CN(C(=O)C(Cl)Cl)C/C(=C\c3ccc(OC)c(OC)c3)C2=O)cc1OC | -38.9% (active) | 10.8% | 10.9% | 6.34% (active) | -17.4% (active) | -7.16% (active) | -58.8% (active) | -59.6% (active) | -67.8% (active) | -8.59% (active) | 14.9% | 8.31% (active) | -99% (active) | 22% | -17.2% (active) | -48.2% (active) | 12% | 5.43% (active) | – | – |
| CCOC(=O)c1cnn(CC(C)O)c1NC(=O)NCc1cccc(F)c1 (stereo unspecified) | 107% | 84.3% | 104% | 107% | 97.4% | 73.3% | 100% | 92.2% | 97.1% | 113% | 85.6% | 99.9% | – | 86.9% | 97.3% | 96.4% | -2.06% (active) | 81.4% | – | 106% |

Reference: PubChem BioAssay (NCI)
